# Rows were chosen to be rich in hits. Some 2.9% of all compounds tested hit in one or more screens of this group.
# TSHR antagonist – antagonists of human thyroid stimulating hormone receptor; P16473; AID 504810; TSHR-expressing cells, TSH-stimulated cAMP HTRF, 2 h; stronger effect = lower value; 330,000 tested, 0.2% active; activity change, negative = inhibition, % at 11.5 µM;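 active means activity change below a set negative limit, meaning inhibition stronger than a set level, cut at about -70% in these data; inconclusive means activity change between two set negative limits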
#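 Inhibition of cAMP made by TSHR-expressing cells under TSH stimulation (4nM final, EC80; 2 h, 37 deg C) is quantified with a one-step lysis HTRF kit, anti-cAMP cryptate versus cAMP-d2.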
# B2AR arrestin – beta2AR (human) beta-arrestin recruitment activity; P07550; beta-arrestin recruitment to beta2AR, cell-based reporter; Potency, µM (doses to about 46.1 µM), most hits filed as activators; 330,000 tested, 0.02% active; AID 492947; active means well fitted activation curve with a large enough effect; inconclusive means small, poorly fitted or top-dose-only effect; further: nearly all actives have a fitted effect of over 65% in size
# Target sequence (P07550 whole entry, looked up): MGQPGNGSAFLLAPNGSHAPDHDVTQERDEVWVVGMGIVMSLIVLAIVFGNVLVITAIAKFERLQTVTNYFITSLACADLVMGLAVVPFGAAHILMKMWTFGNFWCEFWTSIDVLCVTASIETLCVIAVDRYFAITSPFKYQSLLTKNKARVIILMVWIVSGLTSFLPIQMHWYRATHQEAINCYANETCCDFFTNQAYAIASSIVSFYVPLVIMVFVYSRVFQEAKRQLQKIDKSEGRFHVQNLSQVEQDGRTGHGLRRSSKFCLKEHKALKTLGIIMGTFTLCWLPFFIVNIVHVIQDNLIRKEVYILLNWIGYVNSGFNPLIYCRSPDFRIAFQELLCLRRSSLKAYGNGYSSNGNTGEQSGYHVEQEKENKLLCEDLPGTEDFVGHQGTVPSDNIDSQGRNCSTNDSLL
# D3 antag – blocks the human D3 dopamine receptor. P35462. D3R cells, DiscoveRx beta-arrestin luminescence, antagonist mode; stronger effect = lower value. max response, negative = inhibition, %. 360,000 tested, 2.5% active. AID 652054; in the data active means max response below about -50%; inconclusive means no clear call, values can overlap the other calls
#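 Cells expressing the human receptor were seeded at 1500 cells/well, incubated overnight at 37 degrees C in 5% CO2, then exposed to library compounds with dopamine controls for 90 minutes at 37 degrees C before luminescent detection.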
# DRD3 agonist – activates the human D3 dopamine receptor. D3R DiscoveRx beta-arrestin cells, luminescence, 90 min. max activation, %. 410,000 tested, 0.58% active. AID 652048; in the data active means max activation above about 30%
#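 Cells at 1500/well, incubated overnight, then treated with pinned compounds (dopamine as control) for 90 min at 37 degrees C. DiscoveRx reagent added for 30 - 60 minutes at room temperature; luminescence read.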
# A number is an active result; – = inactive; ? = inconclusive; · = no result given; ! = a repeat was not active.
SMILES,TSHR antagonist,B2AR arrestin,D3 antag,DRD3 agonist
CN(CCc1ccccn1)Cc1ccc(Cl)cc1Cl,–,–,-70,–
Cc1ccc(C)c(NC(=O)N2CCC(N3CCN(Cc4ccc(F)cc4)C(=O)C3=O)CC2)c1,·,·,·,–
O=c1[nH]nc(Cc2ccc(-c3cccc(Cl)c3)o2)c2ccccc12,–,–,-61.3,–
COc1ccc(-c2[nH]ncc2CN2CCN(Cc3cccs3)CC2)cc1F,–,–,?,–
Cc1ccccc1N1CCN(Cc2cc3c(cc2[N+](=O)[O-])OCO3)CC1,–,–,–,–
C=CCn1c(CCNC(=O)c2ccco2)nc2ccccc21,–,–,-74,–
Cc1cc(C(=O)N2CCCC(C(=O)c3cc(F)ccc3F)C2)c(C)o1 (centres undefined),–,–,-56.4,–
CS(=O)(=O)c1ncc(N(Cc2ccco2)Cc2cccs2)c(C(=O)Nc2ccccc2F)n1,·,·,·,–
CCC(CC)C(=O)Nc1nnc2n1CCS2,·,·,·,–
CC(NC(=O)C1CCCC1)c1ccc(Br)cc1 (centres undefined),–,–,–,–
CC1OC(CC(=O)O)CC2=C1C(=O)c1c(O)cccc1C2=O (centres undefined),·,·,-94,–
COc1ccc(CCNC(=O)c2ccc3c(c2)N=C(C)c2cc(C)ccc2S3)cc1OC,·,·,·,–
O=C(Cc1ccc(F)cc1)NCc1ccc2c(c1)CCN2C(=O)c1ccc(F)cc1,·,·,·,–
O=C(Nc1ccc(-c2nc3c(ccc4ccccc43)o2)cc1)c1ccco1,–,–,–,46.3
COc1ccc(CNC(=O)CCc2c(C)nc3c(c2C)c(=O)n(C)c(=O)n3C)cc1,·,·,·,–
O=C(Nc1ccncc1)c1cc(-c2cccc(Br)c2)nc2ccccc12,?,–,–,30.6
Cc1cc(NC(=O)CSc2ncc(C(=O)Nc3ccc(F)cc3)c(=O)n2C)no1,·,·,·,–
CCOC(=O)C1(C)CCCN(C(=O)c2ccc(-c3ccccc3)cc2)C1 (centres undefined),·,·,–,–
Fc1ccccc1N1CCN(CCCc2ccccc2)CC1,–,–,-92.4,–
CCOc1ccc(Sc2cc(C(=O)NCc3ccccc3Cl)c3ccccc3n2)cc1,·,·,·,–
Cc1cc(C)c(C(N)=O)c(SCC(=O)c2ccc(Cl)cc2)n1,–,–,-59.8,–
COc1ccc(C(O)(CC(C)C)C(CN2CCOCC2)c2ccccc2)cc1 (centres undefined),–,–,–,88.3
CC(C)(C)C1=CC(=Nc2ccccc2N)C=C(C(C)(C)C)C1=O,–,–,-51,–
Cc1cn([C@H]2C[C@H](O)[C@@H](CNC(=O)c3ccccn3)O2)c(=O)[nH]c1=O,·,·,–,–
Cc1cccc(NC(=O)COC(=O)c2ccc3nc(C)c(C)nc3c2)c1,·,–,-58,–
SMILES,TSHR antagonist,B2AR arrestin,D3 antag,DRD3 agonist
O=C(O)c1cccc(NC(=S)NC(=O)c2cncc(Br)c2)c1,·,·,-63,–
COc1ccc(/C=C/C(=O)N2CCC(c3nc4ccccc4o3)CC2)cc1OC,·,·,·,–
Cc1cccc(OC(=O)c2cc(-c3ccc(Cl)cc3)on2)c1C,·,·,·,–
Cc1c(C(=O)NCc2ccc(F)cc2)sc(=O)n1Cc1ccc(Cl)c(Cl)c1,·,·,-74.4,–
O=C(O)c1ccc(Sc2nnnn2-c2ccccc2)c([N+](=O)[O-])c1,–,–,-63.7,–
COC(=O)c1cc(Cl)c(NC(=O)c2ccc(F)cc2)cc1OC,–,–,–,–
COc1ccc(CN2CCN(C3CCSCC3)CC2CCO)c(C)c1C (centres undefined),–,–,-64,–
O=C(NCc1ccco1)Nc1ccc2nsnc2c1,–,–,-59,–
N#Cc1ccc(/C=C/C(=O)c2ccccc2)cc1,–,–,-69.7,–
O=C(Cc1csc(Nc2nc(=S)[nH]c3ccccc23)n1)NCCCN1CCN(c2ccccc2F)CC1,–,–,-69.2,–
CCCc1nc2oc3c(NCCN(C)C)ncnc3c2c2c1CCCC2,–,–,-54.2,–
COc1ccccc1C(CNC(=O)COc1cc(C)ccc1Cl)N1CCCC1 (centres undefined),–,–,–,–
CCCCn1nnnc1C(CCc1ccccc1)N1CCN(C/C=C/c2ccccc2)CC1 (centres undefined),·,·,-58,–
CC1CCN(CCOc2cc(Cl)ccc2Cl)CC1,–,–,?,–
CC(=O)c1ccc(S(=O)(=O)N2CCN(CCOc3ccccc3)CC2)cc1,–,–,-58.9,–
COc1ccc(NC(=O)CCCNC(=O)Cn2cnc3sc(C)c(C)c3c2=O)cc1OC,–,–,–,31.1
Cc1ccc(S(=O)(=O)Nc2cccc3ncccc23)s1,–,–,-77,–
COc1ccc(C(CCN2CCN(c3ccccc3)CC2)c2c(O)cc(OC)cc2OC)cc1 (centres undefined),–,–,-112,–
Cc1ccc(C)c(NC(=O)Cc2coc3cc(C)cc(C)c23)c1,·,·,·,–
O=C(C1CCN(Cc2ccc(F)cc2)CC1)N1CCN(C/C=C/c2ccccc2)CC1,–,–,-77,–
COC(=O)c1cc(OC)c(OC)c(OC)c1NC(=O)c1cc(=O)n(C)c(=O)n1C,·,·,·,–
CC(C)(C)n1nnnc1C(c1ccnc2ccccc12)N1CCN(C/C=C/c2ccccc2)CC1 (centres undefined),·,·,–,–
CCC1Nc2ncnc(N3CCOCC3)c2N(Cc2ccc(Br)cc2)C1=O (centres undefined),–,–,–,–
COc1ccc(Cl)c(-c2cc(C(=O)Nc3ccc(F)cc3)[nH]n2)c1,·,·,-52,–
COc1ccc(/C=C/C(=O)c2ccccc2)c(OC)c1,–,–,–,–
SMILES,TSHR antagonist,B2AR arrestin,D3 antag,DRD3 agonist
CCCCCCCCCCCCCCCCCC(=O)OCCO,·,·,·,–
CC(C(=O)Nc1ccccc1C(F)(F)F)n1nc(-c2ccccc2)c2c(c1=O)CCCC2 (centres undefined),·,·,·,–
CCN(CC)S(=O)(=O)c1ccc(NCc2ccccn2)nc1,–,–,–,–
CCC1Nc2ncnc(N3CCN(c4ccccn4)CC3)c2N(Cc2ccc(Br)cc2)C1=O (centres undefined),–,–,-142,–
O=C(CC1C(=O)N(c2ccc(F)cc2)C(=O)N1Cc1cccnc1)Nc1ccc(F)cc1 (centres undefined),·,·,·,–
O=C(C1CCN(Cc2ccccc2)CC1)N1CCN(C/C=C/c2ccccc2)CC1,–,–,-54,–
Cc1ccc(-c2ccc(=O)n(CC(=O)NCCCN3CCCCC3C)n2)cc1 (centres undefined),–,–,–,–
CN1CCN(c2nc(NCc3ccco3)nc(N)c2[N+](=O)[O-])CC1,–,–,-80.4,–
CCOc1ccc(C(=O)OCCN(CC)CC)cc1,–,–,–,–
C[C@]12CCC(=O)C[C@@H]1CC[C@@H]1[C@@H]2CC[C@]2(C)C=CC[C@@H]12,–,–,–,35!
COc1ccc2c(c1)c1c(c(=O)n(-c3cccc(Cl)c3)c(=O)n1C)n2C,·,·,·,–
COc1ccc(CN2CCC(C(=O)c3ccc(Cl)cc3)CC2)cc1,–,–,-87.8,–

# Bioassay records deposited in PubChem BioAssay by National Center for Advancing Translational Sciences (NCATS).
